{
  "source": "paper PMC8384837",
  "about": "“Expanding the binding specificity for RNA recognition by a PUF domain”",
  "test_in_all_cases": "yeast three-hybrid, YBZ-1, SC-Leu-His + 0.5 mM 3-AT, 4 days",
  "conditions_in_all_cases": "tags: N-Gal4 AD-HA kept; label: inside an RPR1-promoter hybrid RNA with tandem MS2 sites; ssRNA",
  "key": {"[1]": {"target": "PUM1 PUF domain R1-RHV (Homo sapiens, UniProt Q14671 828-1176, S863R;R864H;Q867V)", "outline": "(§1)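 Each repeat of the Pumilio-1 PUF domain was randomized at its three base-contacting residues, and these libraries were co-expressed from a centromeric plasmid with matching RNA elements in strain YBZ-1. After four days on SC-Leu (input) or SC-Leu-His + 0.5 mM 3-AT (selection), the repeat regions were PCR-amplified and Illumina-sequenced. The interaction score compares variant frequency between input and selection as a log change, computed in log2 with a pseudocount of 1 for absent variants.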"}, "[2]": {"target": "PUM1 PUF domain R7-GVN (Homo sapiens, UniProt Q14671 828-1176, S1079G;N1080V;E1083N)", "outline": "as §1"}, "[3]": {"target": "T1, PUM1 PUF domain R6-HYS (Homo sapiens, UniProt Q14671 828-1176, N1043H;Q1047S)", "T1 sequence": "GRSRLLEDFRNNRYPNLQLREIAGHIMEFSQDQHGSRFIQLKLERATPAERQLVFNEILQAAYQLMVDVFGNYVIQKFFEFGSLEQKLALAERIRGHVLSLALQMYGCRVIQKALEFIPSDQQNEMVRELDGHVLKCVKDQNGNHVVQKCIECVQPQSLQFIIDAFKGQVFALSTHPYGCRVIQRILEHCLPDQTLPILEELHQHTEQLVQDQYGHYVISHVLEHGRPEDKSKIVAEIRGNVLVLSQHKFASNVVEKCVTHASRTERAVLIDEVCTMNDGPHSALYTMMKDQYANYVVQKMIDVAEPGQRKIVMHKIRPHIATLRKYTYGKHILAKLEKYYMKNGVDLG", "outline": "as §1"}, "[4]": {"target": "PUM1 PUF domain R5-KNC (Homo sapiens, UniProt Q14671 828-1176, C1007K;R1008N;Q1011C)", "outline": "as §1"}, "[5]": {"target": "PUM1 PUF domain R5-RCR (Homo sapiens, UniProt Q14671 828-1176, C1007R;R1008C;Q1011R)", "outline": "as §1"}, "[6]": {"target": "PUM1 PUF domain R7-KFF (Homo sapiens, UniProt Q14671 828-1176, S1079K;N1080F;E1083F)", "outline": "as §1"}, "[7]": {"target": "T2, PUM1 PUF domain R6-RWT (Homo sapiens, UniProt Q14671 828-1176, N1043R;Y1044W;Q1047T)", "T2 sequence": "T1 sequence with H216R, Y217W, S220T", "outline": "as §1"}},
  "note": "Where a chain is given by its changes, count along the chain named.",
  "data": [
    {"sequence": "GGCUAGAACUAGUGGAUCCCCCGGCGCCCGGCGGCUCGAGCCCGGGUAAGUGUAAAUUGUCUGCAUGCCGCCGGGCGCCAUGCCUGCAGGUCGACUCUAGAAAACAUG", "values": [
      {"measurement": "binding signal", "setting": "[1]", "result": "2.89 log2 enrichment (interaction score)"}
    ]},
    {"sequence": "GGCUAGAACUAGUGGAUCCCCCGGCGCCCGGCGGCUCGAGCCCGGGUAAGUGUAAAUCGUCUGCAUGCCGCCGGGCGCCAUGCCUGCAGGUCGACUCUAGAAAACAUG", "values": [
      {"measurement": "binding signal", "setting": "[1]", "result": "1.47 log2 enrichment (interaction score)"}
    ]},
    {"sequence": "GGCUAGAACUAGUGGAUCCCCCGGCGCCCGGCGGCUCGAGCCCGGGUAAGUUUAAAUAGUCUGCAUGCCGCCGGGCGCCAUGCCUGCAGGUCGACUCUAGAAAACAUG", "values": [
      {"measurement": "binding signal", "setting": "[2]", "result": "3.93 log2 enrichment (interaction score)"}
    ]},
    {"sequence": "GGCUAGAACUAGUGGAUCCCCCGGCGCCCGGCGGCUCGAGCCCGGGUAAGUGUAAAUAGUCUGCAUGCCGCCGGGCGCCAUGCCUGCAGGUCGACUCUAGAAAACAUG", "values": [
      {"measurement": "binding signal", "setting": "[3]", "result": "3.52 log2 enrichment (interaction score)"}
    ]},
    {"sequence": "GGCUAGAACUAGUGGAUCCCCCGGCGCCCGGCGGCUCGAGCCCGGGUAAGUGUUAAUAGUCUGCAUGCCGCCGGGCGCCAUGCCUGCAGGUCGACUCUAGAAAACAUG", "values": [
      {"measurement": "binding signal", "setting": "[4]", "result": "4.22 log2 enrichment (interaction score)"},
      {"measurement": "binding signal", "setting": "[5]", "result": "2.8 log2 enrichment (interaction score)"}
    ]},
    {"sequence": "GGCUAGAACUAGUGGAUCCCCCGGCGCCCGGCGGCUCGAGCCCGGGUAAGUGUCAAUAGUCUGCAUGCCGCCGGGCGCCAUGCCUGCAGGUCGACUCUAGAAAACAUG", "values": [
      {"measurement": "binding signal", "setting": "[5]", "result": "3.99 log2 enrichment (interaction score)"}
    ]},
    {"sequence": "GGCUAGAACUAGUGGAUCCCCCGGCGCCCGGCGGCUCGAGCCCGGGUAAGUAUAAAUAGUCUGCAUGCCGCCGGGCGCCAUGCCUGCAGGUCGACUCUAGAAAACAUG", "values": [
      {"measurement": "binding signal", "setting": "[6]", "result": "3.16 log2 enrichment (interaction score)"}
    ]},
    {"sequence": "GGCUAGAACUAGUGGAUCCCCCGGCGCCCGGCGGCUCGAGCCCGGGUAAGUCUAAAUAGUCUGCAUGCCGCCGGGCGCCAUGCCUGCAGGUCGACUCUAGAAAACAUG", "values": [
      {"measurement": "binding signal", "setting": "[6]", "result": "2.82 log2 enrichment (interaction score)"}
    ]},
    {"sequence": "GGCUAGAACUAGUGGAUCCCCCGGCGCCCGGCGGCUCGAGCCCGGGUAAGUGAAAAUAGUCUGCAUGCCGCCGGGCGCCAUGCCUGCAGGUCGACUCUAGAAAACAUG", "values": [
      {"measurement": "binding signal", "setting": "[7]", "result": "3.03 log2 enrichment (interaction score)"}
    ]}
  ]
}
